# In PubChem BioAssay AID540332 (The Scripps Research Institute Molecular Screening Center, 2011):
# Activity calls are given as the source filed them. How the calls were made is not given here.
# Tested on: Phorbol Ester
# Assay: selectivity profile across receptors and CYP450s – biochemical, Ricerca HitProfilingScreen, CYP450, set 2, selectivity assay for S1P4 agonist project, profiling panel (AID 540332)
# Conditions: at 30 µM; stronger effect = higher value
compound,measurement,value
COCCN=C1S/C(=C\c2cc(C)n(-c3ccc(F)cc3F)c2C)C(=O)N1C,inhibition,2% (inactive)
